The full list was thinned out, with hits kept by preference.
NOMO-1 viab – STK33 inhibitor candidate reducing NOMO-1 cell viability. NOMO-1 AML viability, CellTiter-Glo luminescence, 72 h. inhibition, % (test concentration not listed). 37,000 compounds, 7.5% hits. AID 2330; in the data active = inhibition above about 80%; inconclusive = no clear call, values can overlap the other calls
YB-1 expr inh – YB-1 expression inhibition; U2OS, qRT-PCR YB-1 vs CDIP delta delta Cp, 16 h; stronger effect = higher value; zero = DMSO, each unit about twofold; delta delta Cp (YB-1 minus CDIP) (no concentration beside the values); 30,000 compounds, 0.37% hits; AID 434959;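 active = delta delta Cp rounded down to an integer at or above 3, about 3 SD of DMSO wells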;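 note: higher means less YB-1 transcript or more CDIP transcript relative to DMSO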
MITF inhib – inhibitors of MITF; AID 2240; inhibition, % (concentration not given with the values); 37,000 compounds, 0.28% hits; TRPM1 promoter luciferase, luminescence, 24 h; in the data active = inhibition above about 85%; inconclusive = no clear call, values can overlap the other calls; inactive = below about 68%;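 note: human melanocyte line stably carrying TRPM1 promoter luciferase reporter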
ROS inducer – cancer cell ROS induction; U2OS ROS induction, H2DCF-DA fluorescence; ROS induction (% of piperlongumine), % at 10 µM; 46,000 compounds, 2% hits; in the data active = ROS induction above about 79%, passing the limit was not always enough; inconclusive = no clear call, values can overlap the other calls
PD-1 reversal – activators reversing PD-1 mediated T-cell inhibition. primary human CD4 T cells, PD-L1 beads, CellTiter-Glo 96 h. AID 2316. activation, % (concentration not given with the values). 29,000 tested, under 10 active; call rule not given here
Of the large screens only hits and unclear results are named; the others gave an inactive call.

O=C(CSc1ccccc1)N1c2ccccc2Sc2ccccc21	none (no result: NOMO-1 viab, YB-1 expr inh, MITF inhib, PD-1 reversal)
C[C@H](CO)N1C[C@H](C)[C@@H](CN(C)C(=O)Nc2ccc(F)cc2)Oc2ccc(NC(=O)Nc3ccc(C(F)(F)F)cc3)cc2C1=O	none
CCOC(=O)c1c(NC(=O)Cn2cnc3sc(C)c(C)c3c2=O)sc(C)c1C	none (no result: YB-1 expr inh)
CC(C)NC(=O)N(C)C[C@H]1Oc2ccc(NC(=O)Nc3ccc4c(c3)OCO4)cc2CC(=O)N([C@@H](C)CO)C[C@@H]1C	none
Cc1cccc(NC(=O)CSc2nnc(-c3cccs3)n2-c2ccccc2)c1	ROS inducer inconclusive (no result: YB-1 expr inh)
O=C(COc1ccc(S(=O)(=O)N2CCCC2)cc1Cl)Nc1ccccc1	none (no result: YB-1 expr inh)
C[C@H](CO)N1C[C@H](C)[C@H](CN(C)Cc2ccc(-c3ccccc3)cc2)Oc2ccc(NC(=O)Nc3ccc(C(F)(F)F)cc3)cc2CC1=O	NOMO-1 viab 126
C[C@@H]1CCCCO[C@H](CN(C)Cc2ccc(C(F)(F)F)cc2)[C@@H](C)CN([C@H](C)CO)C(=O)c2cc(NC(=O)c3ccccc3)ccc2O1	none
COc1ccc(CN(C)C[C@@H]2Oc3ccc(NC(=O)Nc4cccc5ccccc45)cc3C(=O)N([C@@H](C)CO)C[C@H]2C)cc1	none
C[C@H](CO)N1C[C@H](C)[C@H](CN(C)Cc2ccc(-c3ccccc3)cc2)Oc2c(NC(=O)C3CCCCC3)cccc2C1=O	NOMO-1 viab 119
Cc1[nH]c2ccccc2c1C(c1c(C)[nH]c2ccccc12)C(C)C	NOMO-1 viab 115
Cc1noc(C)c1NC(=O)Nc1cccc2c1O[C@H](CN(C)Cc1ccc(-c3ccccc3)cc1)[C@@H](C)CN([C@H](C)CO)C2=O	NOMO-1 viab 111
C/C(=C/CO)CC[C@@H]1[C@@](C)(O)CCC2C(C)(C)CCC[C@]21C (some centres not stated)	NOMO-1 viab 101
Cc1ncoc1C(=O)Nc1ccc(C(N)=O)cc1	none (no result: NOMO-1 viab, YB-1 expr inh, MITF inhib, PD-1 reversal)
C=CCn1c(-c2ccccc2Cl)nc2ccccc21	none (no result: NOMO-1 viab, YB-1 expr inh, MITF inhib, PD-1 reversal)
Cc1cc(C)cc(Sc2ccc3nnc(-c4ccccc4)n3n2)c1	NOMO-1 viab 122.3
CCCCn1nnc2c(=O)oc3ccccc3c21	ROS inducer 187 (no result: NOMO-1 viab, YB-1 expr inh, MITF inhib, PD-1 reversal)
C[C@@H]1CN([C@H](C)CO)C(=O)Cc2cc(N(C)C)ccc2O[C@@H]1CN(C)Cc1ccc(C(=O)Nc2ccccc2N)cc1	NOMO-1 viab 139.7
COc1ccc(NC(=O)N(C)C[C@H]2Oc3ccc(NC(=O)Nc4ccc(C(F)(F)F)cc4)cc3CC(=O)N([C@@H](C)CO)C[C@H]2C)cc1	NOMO-1 viab 124 (no result: PD-1 reversal)
C[C@@H]1CN([C@H](C)CO)C(=O)c2cc(NC(=O)Nc3ccc(C(F)(F)F)cc3)ccc2O[C@H]1CN(C)S(=O)(=O)c1ccc(Cl)cc1	none
O=C(Nc1cccc(Cn2cccn2)c1)c1cc(-c2ccccc2)nc2ccccc12	none (no result: YB-1 expr inh, ROS inducer, PD-1 reversal)
COc1cc(C(=O)OC[C@@]2(O)CO[C@H](OC3C(CO)OC(OC(C)/C=C/C4(O)C(C)CC(O)CC4(C)C)C(O)C3O)[C@@H]2O)cc(OC)c1O (some centres not stated)	YB-1 expr inh 3.52
Nc1c2ccccc2nc2ccccc12	NOMO-1 viab 106.8 (no result: PD-1 reversal)
CCc1nnc(SC(CC)C(=O)NCc2ccc(C)cc2)c2cc3sccc3n12 (configuration not stated)	none (no result: NOMO-1 viab, YB-1 expr inh, MITF inhib, PD-1 reversal)
COc1cccc(-c2nnc(-c3ccccc3)o2)c1	none (no result: NOMO-1 viab, YB-1 expr inh, MITF inhib, PD-1 reversal)
CCc1nc(-c2ccc(OC)cc2)cc2cc(OC)c(OC)cc12	ROS inducer 108.7
C[C@@H]1CCCCO[C@@H](CN(C)C)[C@@H](C)CN([C@H](C)CO)C(=O)c2cc(NC(=O)Nc3ccccc3)ccc2O1	NOMO-1 viab 107.8
C[C@@H]1CN([C@H](C)CO)C(=O)c2cc(NC(=O)CCCCCC(=O)Nc3ccccc3N)ccc2O[C@H]1CN(C)C(=O)Nc1ccc(F)cc1	none
CCOc1ccc(C(Nc2cccc(C)n2)c2ccc3ccc(C)nc3c2O)cc1 (configuration not stated)	NOMO-1 viab 106 (no result: YB-1 expr inh)
CN1CCc2c(-c3cccs3)nc(OCc3ccccc3Br)c(C#N)c2C1	NOMO-1 viab 97.4, ROS inducer 168.2
Cc1ccc2ccc(C(Nc3ccccn3)c3ccc(C(C)C)cc3)c(O)c2n1 (configuration not stated)	NOMO-1 viab 108 (no result: YB-1 expr inh)
COc1ccc(NC(=O)Nc2ccc3c(c2)C(=O)N([C@H](C)CO)C[C@H](C)[C@H](CN(C)Cc2ccncc2)O3)cc1	NOMO-1 viab 93.6
